The supplement of paper PMC4894684
Where a name gives a salt, the structure may show the parent alone. ± gives the standard deviation of the averaged measurements. About 15 (2%) of roughly 1,000 compounds showed an effect of 50% or more. This is one part of a sample in which strong results are shown more often than they occur.

These molecules were tested on HFF (assay: uninfected host cell viability relative to vehicle control; higher = less host cell toxicity). Conditions: 5 µM; 72 h; oxygen 21 %.

SMILES | uninfected host cell viability [%]
NC(=S)N/N=C/c1coc2ccccc2c1=O.[Cl][Cu][Cl] | 98.2 ± 1.8
c1ccc(CC(c2ccccc2)N2CCCCC2)cc1 (racemic) [(±)-1-(1,2-Diphenylethyl)piperidine maleate] | 89.8 ± 6.6
CCOC(=O)c1ncc2[nH]c3ccc(OCc4ccccc4)cc3c2c1COC | 103 ± 4.4
Oc1ccc2c3c1O[C@H]1c4[nH]c5c(c4C[C@@]4(O)[C@@H](C2)N(CC2CC2)CC[C@]314)C[C@@]1(O)[C@H]2Cc3ccc(O)c4c3[C@@]1(CCN2CC1CC1)[C@H]5O4 [nor-Binaltorphimine dihydrochloride] | 85.23 ± 0.22
O[C@H]1[C@H](O)[C@@H](O)CN2CC[C@H](O)[C@H]12 [Castanospermine] | 82.95 ± 0.65
CN1Cc2ccccc2[C@@H]2c3cccc4[nH]cc(c34)C[C@H]21 | 86.3 ± 3.7
CC(C)C[C@@H](N)C1(c2ccc(Cl)cc2)CCC1 | 91.72 ± 0.29
C[C@H]1CCC/C=C/[C@@H]2C[C@H](O)C[C@H]2[C@H](O)/C=C/C(=O)O1 [Brefeldin A] | 45.4 ± 4
Oc1ccc2c3c1O[C@H]1c4[nH]c5ccccc5c4C[C@@]4(O)[C@@H](C2)N(CC2CC2)CC[C@]314 [Naltrindole hydrochloride] | 81.09 ± 0.49
O=C1NC(=O)c2c1c1c3ccccc3n3c1c1c2c2ccccc2n1[C@H]1CC[C@@H]3O1 | 39.2 ± 11
CC(=O)[C@H]1CC[C@H]2[C@@H]3CC[C@H]4C[C@](C)(O)CC[C@]4(C)[C@H]3CC[C@]12C [Ganaxolone] | 95 ± 1.5
COC1(C[S@+]([O-])c2ccccc2)CCN(CCc2c[nH]c3ccc(F)cc23)CC1 | 80.8 ± 2.7
N[C@H](C(=O)O)c1cc(O)no1 [Ibotenic acid] | 85 ± 3.7
CCN(CC)CCO[C@H]1CC[C@@]2(C)C(=CC[C@@H]3[C@@H]2CC[C@]2(C)C(=O)CC[C@@H]32)C1 | 104 ± 3.5
C[C@@H](N)Cc1cnc[nH]1 [(R)-(-)- α-Methylhistamine dihydrobromide] | 89.841 ± 0.031
N#Cc1ccc(N2CCN(C(=O)COc3ccc4[nH]cc(CCN)c4c3)CC2)cc1 [Donitriptan hydrochloride] | 98.31 ± 0.13
NC1(c2ccccc2Cl)CCCCC1=O (stereo not given) [Norketamine hydrochloride] | 97.41 ± 0.47
Cc1[nH]c2ccc(Cl)cc2c1C1=CCNCC1 | 75.1 ± 2
O=C1/C(=C/c2ccccc2)C[C@@]2(O)[C@H]3Cc4ccc(O)c5c4[C@@]2(CCN3CC2CC2)[C@H]1O5 [BNTX maleate] | 22.2 ± 1.1
CC(C)NCC(O)c1ccc(N)c(C#N)c1 (stereo not given) [Cimaterol] | 84.5 ± 2.1
O=[N+]([O-])c1cc(O)c(O)c([N+](=O)[O-])c1 | 95.7 ± 4.9
C[C@@]12C(=O)OC(=O)[C@]1(C)[C@H]1CC[C@@H]2O1 [Cantharidin] | 19.7 ± 1.6
O=C1NC(=O)c2c1c1c3ccccc3[nH]c1c1[nH]c3ccccc3c21 [Arcyriaflavin A] | 83.56 ± 0.33
NCCc1c[nH]c2ccc(C(N)=O)cc12 [5-Carboxamidotryptamine maleate] | 91.33 ± 0.078
c1ccc2c(c1)[I+]c1ccccc1-2 [Diphenyleneiodonium chloride] | 30.8 ± 3.4
